SMILES strings stand for the structures. Results filed as inconclusive are left out. Calls of active or inactive are those of the source. Calls follow the shape of the full dose curve.

Assay [1] in a line: Primary qHTS for inhibitors of SARS-S pseudo-typed particle cell entry (AID 1479145). Also: nearly all actives have a fitted effect of over 45% in size. Conditions: SARS-S pseudotyped particle cell entry, luciferase reporter; series mostly up to 57.1 µM. For orientation: Quantitative high-throughput screening tests each substance at several concentrations.
Assay [2] in a line: Primary qHTS for Huh7 cytotoxicity: counterscreen for inhibitors of MERS-S pseudotyped particle cell entry (AID 1479147). The conditions noted are these: cell viability read-out; series mostly up to 57.1 µM.
The nature of assay [3]: Primary qHTS for inhibitors of MERS-S pseudo-typed particle cell entry (AID 1479149). Also: nearly all actives have a fitted effect of over 60% in size. Also: potency is read from the fitted curve at half-maximal effect. The conditions noted are these: MERS-S pseudotyped particle entry, luciferase; series mostly up to 57.1 µM.
A short description of assay [4]: Primary qHTS for Vero E6 cytotoxicity: counterscreen for inhibitors of SARS-S pseudo-typed particle cell entry (AID 1479150). Conditions: cell viability; series mostly up to 57.1 µM.

With `CCCCCCCCCCCCCC(=O)OC(C)C`, the Potency entry in assay [1], in assay [2], in assay [3] and in assay [4] was “inactive” each time.

As for `CCCCC(CC)COC(=O)c1ccc(N(C)C)cc1` (centres undefined), the Potency entry in assay [1], in assay [2], in assay [3] and in assay [4] was “inactive” in each case.

As to `CC(C)(C)NCC(O)c1ccc(O)c(CO)c1` (centres undefined), the Potency entry in assay [1], in assay [2], in assay [3] and in assay [4] was “inactive” throughout.

Take `N#C/C(=C1\SCC(c2ccccc2Cl)S1)n1ccnc1` (centres undefined): the Potency result in assay [1], in assay [2], in assay [3] and in assay [4] was “inactive” in each case.

For the molecule `COc1ncnc(NS(=O)(=O)c2ccc(N)cc2)c1OC`, the Potency result in assay [1], in assay [2], in assay [3] and in assay [4] was “inactive” throughout.

In the case of `CN(C(=O)C(Cl)Cl)c1ccc(OC(=O)c2ccco2)cc1`, the Potency entry in assay [1], in assay [2], in assay [3] and in assay [4] was “inactive” in each case.

With `CS(=O)(=O)c1ccc(C(=O)Nc2ccc(Cl)c(-c3ccccn3)c2)c(Cl)c1`, the Potency entry in assay [1], in assay [2], in assay [3] and in assay [4] was “inactive” each time.

For the molecule `CN1CCN(c2c(F)cc3c(=O)c(C(=O)O)cn4c3c2OCN4C)CC1`, the Potency entry in assay [1], in assay [2], in assay [3] and in assay [4] was “inactive” each time.

As for `CCOc1cc(NC(C)=O)ccc1C(=O)OC`, the Potency entry in assay [1], in assay [2], in assay [3] and in assay [4] was “inactive” throughout.

Take `COC(=O)c1ccc2c(C(=Nc3ccc(N(C)C(=O)CN4CCN(C)CC4)cc3)c3ccccc3)c(O)[nH]c2c1`: the Potency result in assay [1], in assay [2], in assay [3] and in assay [4] was “inactive” in each case.

`c1ccc2[nH]ccc2c1`: the Potency result in assay [1], in assay [2], in assay [3] and in assay [4] was “inactive” in each case.

Regarding `O=C(Nc1cccc(C2=NCCN2)c1)Nc1cccc(C2=NCCN2)c1`, the Potency result in assay [1], in assay [2], in assay [3] and in assay [4] was “inactive” in each case.

On to `O=C1NS(=O)(=O)c2ccccc21`, for which the Potency entry in assay [1], in assay [2], in assay [3] and in assay [4] was “inactive” in each case.

For the molecule `CC(C)C[C@H](NC(=O)CNC(=O)c1cc(Cl)ccc1Cl)B(O)O`, the Potency entry in assay [1] is “inactive”. Further, in assay [3], the Potency was 794 nM (active).
